From PubChem
AT treatment: potential ataxia-telangiectasia treatment | AID 485349 | Potency, µM (highest dose often 57.5 µM), for inactives: top-dose activation, hits mostly activators | F2112 A-T fibroblasts, KAP-1 phosphorylation AlphaLISA; neocarzinostatin DNA damage 30 min before lysis | 320,000 tested, 0.19% active; active = well fitted activation curve with a large enough effect; inconclusive = small, poorly fitted or top-dose-only effect; inactive = no such curve, though single readings can be large or run the other way; note: potency is the fitted concentration of half-maximal effect; % of control where 0% means no effect; nearly all actives have a fitted effect of over 45% in size
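hTERT-immortalized A-T patient fibroblasts (F2112), 500 cells/well in OPTI-MEM, 1% FBS, got compounds for 60 min, then NCS for 30 min at 37C. Lysates were then assayed for phospho-KAP-1 by AlphaLISA (anti-pKAP1 donor, anti-KAP1 acceptor beads), 6 hr at 25C.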
TRPV1 PAM: potentiators of human vanilloid receptor 1 (TRPV1). Q8NER1. TRPV1-expressing cells, Fluo-8 calcium influx, capsaicin EC20 potentiation. potentiation, % at 8.33 µM. 320,000 tested, 0.02% active. AID 540277; in the data active = potentiation above about 80%; inconclusive = between about 30% and that limit; note: 0% is about no effect
Target sequence (Q8NER1 whole entry, looked up): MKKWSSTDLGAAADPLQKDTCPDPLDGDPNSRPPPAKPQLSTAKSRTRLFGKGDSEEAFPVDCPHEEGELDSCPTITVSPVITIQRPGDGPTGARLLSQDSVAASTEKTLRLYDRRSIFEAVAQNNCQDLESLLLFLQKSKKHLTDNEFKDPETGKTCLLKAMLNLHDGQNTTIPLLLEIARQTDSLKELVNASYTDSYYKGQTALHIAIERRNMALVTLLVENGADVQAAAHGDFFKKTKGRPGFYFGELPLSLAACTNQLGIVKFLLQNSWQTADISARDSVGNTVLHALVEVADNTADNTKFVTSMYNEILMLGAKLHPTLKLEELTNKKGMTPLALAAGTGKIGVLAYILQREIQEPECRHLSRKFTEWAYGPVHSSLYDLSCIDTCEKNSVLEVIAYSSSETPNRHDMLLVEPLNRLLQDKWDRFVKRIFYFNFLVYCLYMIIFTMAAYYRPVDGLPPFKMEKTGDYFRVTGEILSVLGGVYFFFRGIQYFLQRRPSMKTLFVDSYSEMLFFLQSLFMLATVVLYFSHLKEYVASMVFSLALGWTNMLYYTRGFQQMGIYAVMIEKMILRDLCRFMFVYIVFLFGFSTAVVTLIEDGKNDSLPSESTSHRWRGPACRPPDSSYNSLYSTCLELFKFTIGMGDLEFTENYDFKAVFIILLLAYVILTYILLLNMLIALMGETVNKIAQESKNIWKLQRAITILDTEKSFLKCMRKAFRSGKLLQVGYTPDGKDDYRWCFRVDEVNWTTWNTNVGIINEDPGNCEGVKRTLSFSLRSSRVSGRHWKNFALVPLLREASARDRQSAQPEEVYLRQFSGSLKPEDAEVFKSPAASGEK
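TRPV1-expressing cells were cultured overnight at 35.5C and loaded with Fluo-8 calcium dye for 40 to 90 min at room temperature. After a 10 s baseline, compound was added and calcium influx was read kinetically for 3 min (ex 480/em 520 nm).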
TRPV1 agonist: activates the human vanilloid receptor TRPV1; TRPV1-expressing cells, Fluo-8 calcium influx, agonist mode; 320,000 tested, 0.19% active; activation, % at 8.33 µM; Q8NER1; in the data active = activation above about 80%; inconclusive = between about 30% and that limit; note: 0% is about no effect
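Fluo-8 calcium influx in TRPV1-expressing cells, kinetic read (ex 480/em 520 nm). Compound added and read 3 min for agonist activity, followed by capsaicin at EC20 final and 2 min further read for enhancement.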
TRPML1 blocker: inhibitors of human TRPML1 channel | AID 624415 | Q9GZU1 | 390,000 tested, 0.02% active | TRPML1-inducible cells, Ca2+ dye fluorescence, FDSS; hits give low values; inhibition of EC80 agonist-evoked calcium signal | activity change, negative = inhibition, % (test concentration not listed); in the data active = activity change below about -50%; inconclusive = between about -30% and that limit;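 note: stimulus is agonist 54-4 at its EC80 concentration; % is set by controls: 0 for no effect and ±100 for the full control effect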
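Tet-induced TRPML1-DL cells loaded with Ca8 no-wash calcium dye were read kinetically on FDSS. Compound addition was followed by EC80 agonist 54-4 (4 uM final); inhibition was read over 110 s.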
TRPML1 ag: agonists of human TRPML1 channel; TRPML1-expressing cells, Ca2+ dye fluorescence, FDSS; activation, % (no concentration beside the values); 410,000 tested, 0.12% active; in the data active = activation above about 50%; inconclusive = mostly about 30% to 49%; note: 0% is about no effect
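Kinetic FDSS Ca2+ read in Tet-induced TRPML1-DL cells (ABD Ca8 dye plus quencher, 45-90 min RT loading): baseline, then compound, then 110 s agonist window; EC80 agonist 54-4 at 4uM final added afterwards for a 110 s antagonist window.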
* = called active by the depositor; ? = inconclusive; · = no result given. Sampled rows, rich in hits. Any-hit rate of the full collection: about 0.41%.

SMILES	AT treatment	TRPV1 PAM	TRPV1 agonist	TRPML1 blocker	TRPML1 ag
COCCNC(=O)c1ccc2c(c1)C(=O)c1ccccc1-2	12.3%	-25.3	26.5	53.8	0.1
Cc1nc(Cl)sc1C(=O)Nc1ccc(C(C)(C)C)cc1	8.7%	-2.3	80.1*	-4.7	0.8
Cc1ccc(N2C(=O)c3cccc4c(C(=O)O)ccc(c34)C2=O)cc1	0.0%	-5.8	1.7	·	·
C[n+]1c(/C=C/c2ccnc3ccccc23)cc(/C=C/c2ccnc3ccccc23)c2ccccc21	·	·	·	·	-0.6
Cc1cc2c(cc1C)N[C@]1(C[C@H]3CCCC(=O)N4CC[C@@H](C1)[C@@H]34)C(=NC1CCCCC1)N2	·	·	·	·	-0.6
CC(=O)/C(N=Nc1nc2c([nH]1)c(=O)n(C)c(=O)n2C)=C(\C)O	7.08µM*	3.8	-1.9	3.2	0.1
CC(C)C(=O)Nc1nc(-c2ccc(S(=O)(=O)N3CCOCC3)cc2)cs1	12.6µM*	12.4	-0.4	-20.3	0.3
O=C(NC1CC1)c1ccc2nc(-c3ccco3)c(-c3ccco3)nc2c1	·	·	·	·	1.5
c1ccc(-c2ccc(-c3csc4ncnc(Sc5nnnn5-c5ccccc5)c34)cc2)cc1	·	·	·	·	-0.4
Cc1cc(/C=C/c2nc3ccccc3s2)ccc1N(C)C	·	·	·	·	1.1
CCCCCCc1cc2cc(-c3cn4c(n3)sc3cc(OC)ccc34)c(=O)oc2cc1O	·	·	·	-70.7*	2.8
Cc1ccnc2ccc(N)cc12	·	·	·	·	-0.4
CCOC(=O)[C@H]1[C@H]2COc3ccc(C)cc3[C@@H]2N2C(=O)c3ccc(F)cc3NC(=O)[C@@]12C	-2.4%	20.0	85.0*	-0.9	-0.1
Cc1ccc2[nH]cc(C(O)c3c[nH]c4ccc(C)cc34)c2c1	·	·	·	·	-0.2
CC(=O)c1ccc2c3c(cccc13)C(=O)N(c1c(C)nn(C)c1C)C2=O	0.1%	-6.3	-0.7	-9.4	0.2
CNC(=O)c1cc(-c2cccs2)on1	·	·	·	·	-0.3
CCc1nc(Nc2cccc(OC)c2)c2oc3ccccc3c2n1	17.1%	-0.3	81.4*	22.3	1.1
COc1cccc(-c2ccc(=O)n(CC(=O)NCCN3CCOCC3)n2)c1	-1.0%	21.1	-1.2	-63.1*	-0.5
Cc1ccc(O)c(C(=O)c2cc(C#N)c(=O)n(-c3c(C)n(C)n(-c4ccccc4)c3=O)c2)c1	1.9%	-3.7	-0.6	6.3	0.3
COc1ccc(CCNc2ncnc3c2c(-c2ccccc2)cn3-c2cccc(Cl)c2)cc1OC	·	·	·	-3.2	73.9*
CC(C)C1CC(CCN)(c2ccccc2)CCO1 (centres undefined)	2.82µM*	-5.2	3.5	·	·
COc1ccc(-c2cc(C(=O)Nc3ccc(C)c(C)c3)no2)cc1	12.6µM*	6.3	-1.8	-0.8	1.2
Cc1ccc(-c2nc3ccccc3c(=O)n2O)cc1	16.2%	?	-5.3	32.0	1.1
NC1=NC(=O)/C(=C\c2ccc(-c3ccccc3[N+](=O)[O-])o2)S1	·	·	·	·	-0.3
CCc1ccc2[nH]c(=O)c(CN(Cc3ccccc3OC)C(=O)Nc3ccccc3OC)cc2c1	1.6%	-7.6	4.9	-10.8	1.8
SMILES	AT treatment	TRPV1 PAM	TRPV1 agonist	TRPML1 blocker	TRPML1 ag
C[n+]1ccnc2ccccc21	·	·	·	·	2.4
Cc1ccc(NC(=S)Nc2cccc3cnccc23)cc1	-0.9%	-10.0	0.7	-8.5	3.5
COC(=O)[C@@H]1[C@H]2SC(C)(C)[C@H](C(=O)OC)N2C(=O)N1Cc1cc2ccccc2n1S(=O)(=O)c1ccccc1	·	·	·	·	-0.4
COc1ccc2noc3c2c1C(=O)c1ccccc1-3	·	·	·	1.3	79.3*
CC(=O)c1ccc(NC(=S)Nc2cccc3cnccc23)cc1	39.8µM*	19.5	-5.3	-7.1	0.2
COc1cc2c(NC3CCN(C)CC3)nc(N3CCCN(C)CC3)nc2cc1OCCCCCN(C)C	·	·	·	·	-0.6
CC(=O)Nc1ccc(C2=NN(c3ccccc3)C(c3cccs3)C2)cc1 (centres undefined)	25.1µM*	0.8	18.0	10.1	5.0
CC(C)(C)Cc1c(-c2ccc(C#N)cc2)nc2c(Cl)cc(C(F)(F)F)cn12	·	·	·	-15.4	72.1*
CC1CC(C)(C)N(C(=O)CN2CCN(C)CC2)c2ccccc21 (centres undefined)	-3.3%	10.0	-2.4	23.6	0.8
CCOC(=O)/C(=C\C=C1/Sc2ccccc2N1CC)C(C)=O	1.0%	-11.9	?	-7.1	88.8*
Cc1ccc(C2CCN(C(=O)Nc3ccc(F)cc3)C2)cc1 (centres undefined)	0.8%	0.5	82.9*	14.5	-0.6
O=Cc1ccc(/C=C2\C=Cc3ccccc32)cc1	·	·	·	·	-0.4
O=C1NCCCC2c3c(cc(Br)c(O)c3Br)OC12N1CCOCC1 (centres undefined)	20µM*	16.3	2.7	5.7	-0.7
CC(C)(CO)NC(=O)c1ccc2c(c1)C(=O)c1ccccc1-2	0.708µM*	-26.2	27.8	2.6	-0.1
